# Measurements: PubChem BioAssay (EPA / NIEHS)
# Several values for one entry are separate records, joined by “and”; a condition that tells them apart may be missing. Equal values may be shown once. Some compounds were tested as several samples or in several runs, with calls that do not always agree. Activity calls are given as the source filed them. The calls were made as follows: active = hit-call score of the fitted dose curve at least 0.9, where 1 is the maximum; inactive = score below 0.9.
# Read-out: Secreted IgG (sIgG), gene 3500
# Experiment: BSK_BT_sIgG: BioMAP Diversity Plus: BT Assay for Secreted IgG (sIgG) Biomarker Activity (AID 2284226)
# Conditions: primary human B cells with PBMC
# In short: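 Read-out: ELISA for secreted IgG after 24 h of chemical exposure in a B cell plus PBMC co-culture. Values reflect upward-direction fitting against DMSO negative controls.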
SMILES,outcome,AC50
O=S(=O)(O)CCC(F)(F)C(F)(F)C(F)(F)C(F)(F)C(F)(F)C(F)(F)C(F)(F)C(F)(F)F,inactive,
OCC(F)(F)C(F)(F)C(F)(F)C(F)(F)C(F)(F)C(F)(F)CO,inactive,
OCCCCC(F)(F)C(F)(F)C(F)(F)C(F)(F)F,inactive,
OC(O)C(F)(F)C(F)(F)F,inactive,
O=C(O)C(F)(F)C(F)(F)C(F)(F)OC(F)(F)F,inactive,
C=CC(=O)OCC(F)(F)C(F)(F)C(F)(F)COC(=O)C=C,,6.41 µM (active) and 7.8 µM (active)
O=C(O)C(F)(F)C(F)(F)C(F)(F)C(F)(F)C(F)(F)C(F)(F)C(F)F,inactive,
FC(F)(F)C(F)(F)C(F)(F)C(F)(F)C(F)(F)C(F)(F)C(F)(F)CCI,inactive,
OCC(O)CC(F)(F)C(F)(F)C(F)(F)C(F)(F)F (stereo unspecified),inactive,
NC(=O)C(F)(F)C(F)(F)C(F)(F)F,inactive,
CNS(=O)(=O)C(F)(F)C(F)(F)C(F)(F)C(F)(F)C(F)(F)C(F)(F)C(F)(F)C(F)(F)F,inactive,27.6 µM (active)
O=S(=O)(OCC(F)(F)F)C(F)(F)C(F)(F)C(F)(F)C(F)(F)F,inactive,
O=C(O)C(F)(F)C(F)(F)C(F)(F)C(=O)O,inactive,
C=CC(=O)OCC(F)(F)C(F)(F)C(F)(F)C(F)(F)C(F)(F)C(F)(F)C(F)(F)C(F)F,inactive,46.2 µM (active)
NC(O)(C(F)(F)F)C(F)(F)F,inactive,
NC(=O)C(F)(F)C(F)(F)C(F)(F)C(F)(F)C(N)=O,inactive,
OCCCC(F)(F)C(F)(F)C(F)(F)C(F)(F)C(F)(F)C(F)(F)C(F)(F)C(F)(F)F,,45.9 µM (active) and 44.5 µM (active)
OCC(F)(F)C(F)(F)C(F)(F)C(F)(F)C(F)(F)C(F)(F)C(F)(F)C(F)(F)CO,,49.8 µM (active) and 47.1 µM (active)
NC(=O)C(F)(F)C(F)(F)C(F)(F)C(F)F,inactive,
C=CC(=O)OCCC(F)(F)C(F)(F)C(F)(F)C(F)(F)F,,36.7 µM (active) and 44.9 µM (active)
O=C(Cl)C(F)(F)C(F)(F)C(F)(F)C(F)(F)C(F)(F)C(F)(F)C(F)(F)F,inactive,
CCN(CCO)S(=O)(=O)C(F)(F)C(F)(F)C(F)(F)C(F)(F)C(F)(F)C(F)(F)C(F)(F)C(F)(F)F,,16.6 µM (active)
FC(F)(F)C(F)(F)C(F)(F)C(F)(F)C(F)(F)C(F)(F)CC[Si](Cl)(Cl)Cl,inactive,
C=C(C)C(=O)OCC(F)(F)C(F)(F)C(F)(F)C(F)F,inactive,
OCC(F)(F)C(F)(F)C(F)(F)CO,inactive,
O=C(O)C(F)(F)OC(F)(F)C(F)(F)OC(F)(F)C(F)(F)OC(F)(F)F,inactive,
NC(=O)C(F)(F)C(F)(F)C(F)(F)C(F)(F)C(F)(F)C(F)(F)C(F)(F)F,inactive,
CO[Si](C)(CCC(F)(F)C(F)(F)C(F)(F)C(F)(F)C(F)(F)C(F)(F)F)OC,inactive,
O=S(=O)(O)CCC(F)(F)C(F)(F)C(F)(F)C(F)(F)F,inactive,
